Source: PubChem BioAssay
tim10-1 inh: growth inhibitors of tim10-1 mutant yeast; S. cerevisiae tim10-1 ts strain growth, BacTiter-Glo, 24 h; inhibition, % at 20 µM; hit rate 2.2% among 330,000; AID 463190;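 active means inhibition of at least 40%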;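 further: mutant grown at 25 °C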
PfHsp90 set2: reduces growth (ATP signal) of yeast expressing P. falciparum Hsp90; S. cerevisiae expressing PfHsp90, BacTiter-Glo ATP, 48 h; yeast lacking PDR1 and PDR3 efflux regulators; inhibition, % at 9.4 µM; hit rate 0.32% among 310,000; AID 504621;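 active means every replicate shows inhibition above about 80%, whatever the replicate mean, limit read from the data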
NLRP3 yeast inh: inhibitors of NALP3 inflammasome in yeast; Yeast reconstituted NLRP3/ASC/caspase-1, beta-gal luminescence, 24 h; inhibition, % at 10 µM; hit rate 0.39% among 330,000; AID 2825;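 active means inhibition of 50% or more; inactive means inhibition below 50%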
TIM10 inh: TIM10 yeast growth inhibition. S. cerevisiae TIM10 strain growth, BacTiter-Glo luminescence, 24 h. inhibition, % at 10 µM. hit rate 1.4% among 330,000. AID 463195;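 active means inhibition of 40% or more at the single tested concentration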;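 further: wild-type TIM10 isogenic control strain grown at permissive 25 °C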
tim23-1 inh: growth inhibitors of tim23-1 mutant yeast; S. cerevisiae tim23-1 growth, BacTiter-Glo luminescence, 24 h; inhibition, % at 20 µM; hit rate 1.3% among 330,000; AID 463212;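 active means growth inhibition of the mutant yeast at or above 50%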;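 further: temperature-sensitive mutant grown at 25 °C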
NALP1 inh: blocks the NALP1 inflammasome reconstituted in yeast; S. cerevisiae NALP1/ASC/caspase-1 growth, X-gal OD620, 72 h; inhibition, % at 10 µM; hit rate 0.61% among 280,000; AID 2071; in the data active means inhibition mostly above about 24%, no sharp cut-off; inactive means mostly below about 32%
tim10-1 confirm: confirmation of tim10-1 mutant yeast growth inhibitors. shares compounds with tim10-1 inh. S. cerevisiae tim10-1 ts strain growth, BacTiter-Glo, 24 h. inhibition, % at 20 µM. hit rate 56% among 7,400;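 active means inhibition of yeast growth at or above a set limit in either of two repeat tests at 20 µM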;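 further: tim10-1 mutant grown at permissive 25 °C to find synthetic lethal compounds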
Numbers stand for hits; n = inactive; x = no result shown. Hits are enriched below; roughly 4.2% of the tested compounds scored in any of these assays.

SMILES | tim10-1 inh | PfHsp90 set2 | NLRP3 yeast inh | TIM10 inh | tim23-1 inh | NALP1 inh | tim10-1 confirm
O=C(OCC(=O)N1CCN(c2ccccc2)CC1)c1ccccc1NCCO | n | n | n | n | n | x | x
CC(C)NC(=O)NC(=O)COc1ccc(Br)cc1Br | 45 | n | n | n | n | n | n
COc1cccc(NC(=O)CSc2nc3ccccc3cc2Cc2ccccc2)c1 | n | n | n | n | n | n | x
O=C(Nc1nnc(S(=O)(=O)N2CCN(c3ccc(F)cc3)CC2)s1)c1ccccc1 | n | n | n | n | n | n | x
CCOc1ccc(NC(=O)c2cccc3c2C(=O)N(Cc2cccnc2)C3)cc1 | 42 | n | n | n | n | n | 35
Cc1c(C2(O)CCCCC2)[nH]c2cnccc12 | n | n | n | n | n | x | x
N#Cc1nc(-c2ccccc2Cl)oc1NCc1ccco1 | 40 | n | n | n | n | n | n
CSc1ccc(CCNC(=O)c2cccc3c2C(=O)N(C2CCCCC2)C3)cc1 | 42 | n | n | n | n | n | n
COCCN1Cc2cccc(C(=O)Nc3ccc4c(c3)OCCO4)c2C1=O | 45 | n | n | n | n | n | n
CCCc1ncc(C(O)c2ccccc2OC)n1C (stereo not given) | n | n | n | n | n | n | x
O=C(CCCN1C(=O)c2ccccc2C1=O)Nc1ccc(S(=O)(=O)N2CCCCC2)cc1 | 41 | n | n | n | n | n | 32
COc1cc2ccccc2cc1C(=O)N(CCN(C)C)c1nc2ccc(C)cc2s1 | 42.2 | n | n | n | n | n | n
O=C(c1sc2ccccc2c1Cl)N1CCN(c2ccccc2F)CC1 | 42 | n | n | n | n | n | n
CC1(C)OC2CC3C4CC(F)C5=CC(=O)C=CC5(C)C4(F)C(O)CC3(C)C2(C(=O)CO)O1 (stereo not given) | n | n | n | n | n | n | x
O=C(COc1ccccc1)Nc1ccc(S(=O)(=O)N2CCCC2)cc1 | 41 | n | n | n | n | n | n
Cc1ccc(-c2nn(C(C)(C)C)c3ncnc(NS(=O)(=O)c4ccc([N+](=O)[O-])cc4)c23)cc1 | n | n | n | n | n | n | x
CCNC(=O)N1CCC(n2nccc2NC(=O)CCCc2ccccc2)CC1 | n | n | n | n | n | n | x
O=C(Cc1ccc(Br)cc1)Nc1ccc(Cl)cc1 | n | n | n | n | n | n | x
O=C(CN1C(=O)c2ccc([N+](=O)[O-])cc2C1=O)NC1CCCCCC1 | n | n | n | n | n | x | x
O=C(CSc1cccs1)Nc1ccc(Cl)cc1 | n | n | n | n | n | n | x
CCOC(=O)c1c(-c2ccccc2)oc2ccc(OCC(O)CNCCN(C)C)cc12 (stereo not given) | n | n | n | n | n | n | x
O=C(Cc1c(F)cccc1Cl)NNC(=S)Nc1ccc(S(=O)(=O)Nc2ncccn2)cc1 | n | n | n | n | n | n | x
COc1ccc2c(c1OC)C(=O)N1N=C(c3ccc(Cl)cc3)CC21 (stereo not given) | 46 | n | n | n | n | n | 33
O=[N+]([O-])c1ccc(/C=C/c2ccc3cccc([N+](=O)[O-])c3n2)cc1 | 45 | n | n | n | n | n | n
CN(C)/C=C/C(=C\C(=O)C(F)(F)F)Nc1ccc(C(F)(F)F)cc1 | n | n | n | n | n | n | x
SMILES | tim10-1 inh | PfHsp90 set2 | NLRP3 yeast inh | TIM10 inh | tim23-1 inh | NALP1 inh | tim10-1 confirm
OC(COC(c1ccc(Cl)cc1)c1ccc(Cl)cc1)CN1CCc2ccccc2C1 (stereo not given) | 44 | n | n | n | n | n | n
COCCNC(=O)c1c(CS(=O)(=O)c2ccccc2)noc1C(=O)NCc1ccccc1 | n | n | n | n | n | x | x
O=C(/C=C(/c1ccc(Cl)cc1)n1cncn1)c1ccccc1 | 43 | n | n | n | n | n | 31
CN(C)S(=O)(=O)Oc1ccsc1C(=O)Nc1ccc(Cl)c(Cl)c1 | 44 | n | n | n | n | n | 36
CCOc1ccccc1OCCCC(=O)N1CCN(S(=O)(=O)c2ccc(C)cc2)CC1 | 41 | n | n | n | n | n | n
Cc1c(OCC(=O)OC(C)(C)C)ccc2c3c(c(=O)oc12)CCC3 | n | n | n | n | n | n | x
COCCn1c(SCC(=O)Nc2nc(C)c(Cl)cc2Cl)nc2ccccc21 | 42 | n | n | n | n | n | n
CSc1nc2ccc(NC(=O)c3ccc(F)c(F)c3)cc2s1 | n | n | n | n | n | n | x
CO/N=C/c1ccc(OC)c(Oc2nc(OC)cc(OC)n2)c1 | n | n | n | n | n | n | x
COc1cccc2sc3ccc(C#Cc4ccc(N)cc4)cc3c(=O)c12 | n | n | n | n | n | n | x
N#Cc1ccccc1S(=O)(=O)N1CCN(C(=O)C2CCC2)CC1 | 97 | n | n | n | n | x | n
O=C(CCSc1ccccc1)N1CCCC1 | n | n | n | n | n | n | x
Cc1c(OCC(=O)NCCCN2CCOCC2)ccc2c3c(c(=O)oc12)CCC3 | 48 | n | n | n | n | n | n
O=C(NCc1ccco1)c1cccn2c(=O)c3sccc3nc12 | 40 | n | n | n | n | x | n
Cc1ccccc1CSCC(=O)N1CCN(c2ccccc2)CC1 | 44 | n | n | n | n | n | n
CCCN(CC1CC1)C(=S)NC(=O)C1CC1 | n | n | n | n | n | n | x
COc1cc(-c2nc3cc(C)ccn3c2NC2CCCCC2)ccc1-c1ccc(C(C)=O)cc1 | 40.4 | n | n | n | n | x | n
CCc1cccc(NC(=O)C2CCCN(c3ncnc4c3nc3n4CCCCC3)C2)c1 (stereo not given) | 40 | n | n | n | n | n | n
COc1ccc(/C=C/c2ccc(=O)n(Cc3ccccc3)n2)cc1 | 40 | n | n | n | n | n | n
CCOC(=O)c1[nH]c2ccc(OC)cc2c1NC(=O)c1ccc2c(c1)OCO2 | n | n | n | n | n | n | x
COc1ccc(N2CC(C(=O)NCc3nnnn3-c3ccc(C)c(C)c3)CC2=O)cc1 (stereo not given) | n | n | n | n | n | n | x
O=C(CN1C(=O)/C(=C/c2ccccc2)SC1=S)N1CCN(CCc2ccccn2)CC1 | 42 | n | n | n | n | n | n
COc1ccc(N2CCC(CNC(=O)Nc3cccc(OC)c3)C2)cc1 (stereo not given) | 46 | x | n | n | n | n | 40
CN(Cc1ccccc1)S(=O)(=O)c1ccc2c(c1)OCCO2 | 42 | n | n | n | n | n | n
O=C(/C=C/c1c(Cl)cccc1Cl)N1CCOCC1 | n | n | n | n | n | n | x
O=C(O)c1ccc(N/N=C/c2ccc(-c3cc(Cl)ccc3Cl)o2)cc1 | n | n | n | n | n | x | x
